Experimental data: PubChem BioAssay
The source made the active and inactive calls.

What was measured:
[1] = system: Human papillomavirus type 1a protein E7 (residues 44-93); assay: HPV1a E7 fragment binders on microarrays, primary screen, biochemical, small-molecule microarray, residues 44-93, 635 nm fluorescence (AID 1108); settings: small-molecule microarray binding, fluorescence 635 nm; higher = more signal;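 note: E7 fragment applied at 1 µg/mL in TBST for 1 h at 4 C; score combines spot fluorescence with its signal to noise ratio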
[2] = modulators of HCV replicon luciferase signal, primary screen, HCV replication inhibitor project, Huh7 cells, luciferase reporter (AID 1109); settings: 48 h, higher = more signal;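 note: huh7 hepatoma cells harbouring a luciferase neomycin HCV replicon reporter; luciferase luminescence as measure of HCV replicon replication; test concentration not given here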
[3] = molecular target: Left-right determination factor 2 (Homo sapiens) (UniProt O00292); assay: LEFTY2 binders on small-molecule microarrays, primary screen, biochemical, small-molecule microarray, 635 nm fluorescence scan (AID 1110); settings: LEFTY2 binding, higher = more signal
Sequence of Left-right determination factor 2 (Homo sapiens) (O00292 whole entry, looked up): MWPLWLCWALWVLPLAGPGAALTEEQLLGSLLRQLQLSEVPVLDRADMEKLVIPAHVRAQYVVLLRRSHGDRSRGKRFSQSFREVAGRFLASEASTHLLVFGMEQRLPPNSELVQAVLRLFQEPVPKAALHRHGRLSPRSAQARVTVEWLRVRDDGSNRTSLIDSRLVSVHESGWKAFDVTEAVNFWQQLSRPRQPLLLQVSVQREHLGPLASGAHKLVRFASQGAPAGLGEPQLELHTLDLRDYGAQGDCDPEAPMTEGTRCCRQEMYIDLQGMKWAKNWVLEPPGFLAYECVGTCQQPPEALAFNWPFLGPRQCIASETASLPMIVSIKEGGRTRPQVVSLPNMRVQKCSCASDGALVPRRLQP

[4] = molecular target: Calmodulin-1 (Homo sapiens) (UniProt P0DP23); assay: CALM1 binders on microarrays, EGTA buffer, profiling panel, biochemical, small-molecule microarray, Cy5-labelled CALM1 (AID 1111); settings: Cy5-CALM1 binding fluorescence, higher = more signal;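 note: labelled calmodulin applied in Tris saline Tween buffer holding calcium plus EGTA and DTT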
[5] = molecular target: Calmodulin-1 (Homo sapiens) (UniProt P0DP23); assay: calcium-bound CALM1 binders on microarrays, profiling panel, artefact control for SMM control-protein annotation, biochemical, small-molecule microarray, Cy5-labelled CALM1, plus calcium (AID 1112); settings: Cy5-CALM1 binding fluorescence, higher = more signal;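 note: score merges spot fluorescence with signal to noise from triplicate slides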
[6] = small-molecule microarray binders of probe aWnt5a, primary screen, biochemical, biotinylated probe, 635/667 nm fluorescence (AID 1113); settings: higher = more signal;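 note: score merges 667 nm fluorescence intensity with signal-to-noise per printed feature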
[7] = small-molecule microarray binders of probe aShh, primary screen, biochemical, biotinylated probe, 635/667 nm fluorescence (AID 1114); settings: higher = more signal;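 note: probe is biotin-labelled aShh protein from a stem cell growth factor screen; measures binding of labelled protein to compounds printed on the slide; score merges feature fluorescence at 667 nm with signal-to-noise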
[8] = small-molecule microarray binders of probe aNog, primary screen, biochemical, biotinylated probe, 635/667 nm fluorescence (AID 1115); settings: higher = more signal;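 note: probe is biotinylated aNog protein used at 0.15 µg/mL for 1 h at 4 C; z-score combines 667 nm fluorescence of each spot with its signal to noise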
[9] = molecular target: Torsin-1A-interacting protein 1 (Homo sapiens) (UniProt Q5JTV8); assay: LAP1 binders from COS7 cell lysate, primary screen, small-molecule microarray, 635/667 nm fluorescence (AID 1116); settings: COS7-hLAP1 lysate binding, 635 nm fluorescence, higher = more signal
Sequence of Torsin-1A-interacting protein 1 (Homo sapiens) (Q5JTV8 whole entry, looked up): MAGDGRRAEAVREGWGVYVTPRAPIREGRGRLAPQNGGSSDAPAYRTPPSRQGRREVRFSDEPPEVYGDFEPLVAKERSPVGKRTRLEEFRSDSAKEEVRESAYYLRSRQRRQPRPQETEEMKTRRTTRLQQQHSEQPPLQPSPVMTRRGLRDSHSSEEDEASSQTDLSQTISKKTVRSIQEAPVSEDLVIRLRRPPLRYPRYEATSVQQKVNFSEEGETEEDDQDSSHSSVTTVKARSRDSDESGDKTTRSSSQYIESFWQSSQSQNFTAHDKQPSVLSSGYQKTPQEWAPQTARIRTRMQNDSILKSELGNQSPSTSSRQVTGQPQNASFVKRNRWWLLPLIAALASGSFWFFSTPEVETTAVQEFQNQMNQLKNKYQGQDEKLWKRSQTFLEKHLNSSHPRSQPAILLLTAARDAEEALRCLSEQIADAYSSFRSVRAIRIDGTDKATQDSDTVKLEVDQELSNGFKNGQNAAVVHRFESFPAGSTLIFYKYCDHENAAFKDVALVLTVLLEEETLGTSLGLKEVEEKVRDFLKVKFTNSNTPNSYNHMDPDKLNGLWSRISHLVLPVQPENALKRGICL

[10] = molecular target: Alpha-bungarotoxin (Bungarus multicinctus) (UniProt P60615); assay: alpha-bungarotoxin binders on microarray, profiling panel, artefact control for SMM control protein annotation, biochemical, small-molecule microarray, Alexa647 label, 635/667 nm fluorescence (AID 1117); settings: alpha-BTX-A647 binding fluorescence, higher = more signal
Sequence of Alpha-bungarotoxin (Bungarus multicinctus) (P60615 whole entry, looked up): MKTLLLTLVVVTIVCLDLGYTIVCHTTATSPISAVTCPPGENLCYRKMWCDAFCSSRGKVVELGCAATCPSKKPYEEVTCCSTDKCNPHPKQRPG

[11] = molecular target: Albumin (Bos taurus) (UniProt P02769); assay: bovine serum albumin binders on microarray, profiling panel, artefact control for SMM control protein annotation, biochemical, small-molecule microarray, Alexa647 label, 635/667 nm fluorescence (AID 1118); settings: BSA-A647 binding, fluorescence 635 nm, higher = more signal;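 note: score merges 667 nm emission intensity and signal-to-noise per printed compound spot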
Sequence of Albumin (Bos taurus) (P02769 whole entry, looked up): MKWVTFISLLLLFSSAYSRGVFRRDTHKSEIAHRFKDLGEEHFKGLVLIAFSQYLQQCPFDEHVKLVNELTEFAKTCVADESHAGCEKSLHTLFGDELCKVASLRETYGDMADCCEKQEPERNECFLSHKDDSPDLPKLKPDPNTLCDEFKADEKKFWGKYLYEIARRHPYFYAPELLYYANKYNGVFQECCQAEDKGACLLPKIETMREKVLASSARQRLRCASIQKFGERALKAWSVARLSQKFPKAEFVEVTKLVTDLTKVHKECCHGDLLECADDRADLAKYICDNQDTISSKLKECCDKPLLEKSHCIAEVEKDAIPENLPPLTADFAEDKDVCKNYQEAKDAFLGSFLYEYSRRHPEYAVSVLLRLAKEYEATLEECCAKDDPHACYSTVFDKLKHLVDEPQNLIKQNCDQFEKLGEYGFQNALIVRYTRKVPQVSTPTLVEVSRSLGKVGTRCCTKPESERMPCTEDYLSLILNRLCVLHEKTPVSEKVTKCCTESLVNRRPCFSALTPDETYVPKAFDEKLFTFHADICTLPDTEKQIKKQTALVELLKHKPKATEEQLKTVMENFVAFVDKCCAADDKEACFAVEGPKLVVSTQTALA

[12] = small-molecule microarray binders of probe aXIP, primary screen, biochemical, NeuroSMM set, 635/667 nm fluorescence (AID 1119); settings: higher = more signal, called active from +8 up or from −8 down;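 note: probe is the protein aXip251-270 applied at 1 µg/mL to compound-printed slides; binding of probe to printed compounds measured as 667 nm fluorescence plus signal to noise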
[13] = small-molecule binders of probe aNOTCH3, primary screen, biochemical, small-molecule microarray, 635/667 nm fluorescence (AID 1120); settings: higher = more signal;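 note: probe is a biotin-tagged antibody raised against NOTCH3 rather than NOTCH3 protein; score merges spot fluorescence near 667 nm with spot signal to noise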
[14] = small-molecule binders of probe aNOTCH2, primary screen, biochemical, small-molecule microarray, 635/667 nm fluorescence (AID 1121); settings: higher = more signal;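 note: score merges feature fluorescence read at 667 nm with its signal to noise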
[15] = molecular target: Carbonic anhydrase 2 (Homo sapiens) (UniProt P00918); assay: CAII small-molecule binders, profiling panel, biochemical, small-molecule microarray, Alexa647-labelled CAII (AID 1122); settings: CAII-A647 binding fluorescence, higher = more signal
[16] = COS7 lysate on small-molecule microarray, probe aHis, 635 nm (AID 1123); settings: COS7 cell lysate, fluorescence, higher = more signal;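 note: z-score combines 667nm fluorescence intensity with signal-to-noise per printed compound spot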
[17] = compound binding in COS7 lysate, probe aLAP1, primary screen, cell lysate, small-molecule microarray (AID 1124); settings: probe aLAP1, fluorescence, higher = more signal;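 note: lysate comes from COS7 cells expressing LAP1 and is applied at 0.3 µg/mL; score merges spot fluorescence near 667 nm with signal-to-noise over triplicate slides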
[18] = system: Sam68 (KHDRBS1); assay: Sam68 small-molecule binders, primary screen, biochemical, small-molecule microarray, 635 nm fluorescence (AID 1125); settings: small-molecule microarray binding, higher = more signal;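 note: score merges 667 nm channel intensity with signal to noise over triplicate slides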
[19] = system: Chordin-like protein 2 (CHRDL2); assay: CHRDL2 small-molecule binders, primary screen, biochemical, small-molecule microarray, 635 nm fluorescence (AID 1126); settings: small-molecule microarray binding, fluorescence 635 nm; higher = more signal;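 note: printed compound slides probed with Chrdl2 protein at 4 µg/mL for 1 h at 4 C; score merges 667 nm emission intensity with signal to noise over three replicate slides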
[20] = molecular target: Concanavalin-A (Canavalia ensiformis) (UniProt P02866); assay: ConA small-molecule binders, primary screen, artefact control for SMM control protein annotation, biochemical, small-molecule microarray, Alexa647 label, 635 nm (AID 1127); settings: ConA-A647 binding fluorescence, higher = more signal;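 note: z combines 667 nm emission intensity with signal-to-noise across three replicate slides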
Sequence of Concanavalin-A (Canavalia ensiformis) (P02866 whole entry, looked up): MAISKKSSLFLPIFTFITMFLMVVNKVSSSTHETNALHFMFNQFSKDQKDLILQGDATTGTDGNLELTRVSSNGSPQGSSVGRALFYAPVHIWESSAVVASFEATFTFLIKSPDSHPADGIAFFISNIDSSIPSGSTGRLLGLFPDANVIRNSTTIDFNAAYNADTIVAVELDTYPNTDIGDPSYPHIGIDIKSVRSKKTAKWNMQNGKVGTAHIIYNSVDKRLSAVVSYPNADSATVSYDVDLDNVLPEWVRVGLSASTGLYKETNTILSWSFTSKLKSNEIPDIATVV

SMILES	composite z-score [1]	z-score [2]	composite z-score [3]	composite z-score [4]	composite z-score [5]	composite z-score [6]	composite z-score [7]	composite z-score [8]	composite z-score [9]	composite z-score [10]	composite z-score [11]	composite Z-score [12]	composite z-score [13]	composite z-score [14]	composite z-score [15]	composite z-score [16]	composite z-score [17]	composite z-score [18]	composite z-score [19]	composite z-score [20]
C=CC[C@]1(C(=O)O)N=C(c2ccc(OCCCO)cc2)O[C@H]1c1ccccc1	-0.726	-0.138	-0.764	1.21	0.994	-0.124	0.216	0.448	0.498	0.378	0.769	0.523 (inactive)	-0.0591	0.0415	0.758	2.37	0.563	0.351	-0.916	0.486
C=CCC(OC(C)=O)[C@@H]1[C@@H](N(Cc2cc3ccccc3o2)C(=O)Cc2ccc(F)cc2)c2cc(OCCCO)ccc2N1C(=O)c1ccc(-c2ccccc2)cc1 (stereo not given in full)	-0.524	0.591	-0.159	-0.302	1.14	-0.154	0.0141	0.389	-0.467	0.208	-0.182	-0.765 (inactive)	-0.0881	0.0017	-0.309	0.125	-0.546	-0.533	-0.26	-0.764
C[N+](C)(C)CCCCNC(=O)[C@H]1C[C@H]2C(=O)NCC(=O)N2[C@H]1c1cccc(OCCO)c1	0.296	-0.651	1.17	-1.68	-1.96	0.0618	0.147	-0.178	0.724	0.804	-1.39	1.49 (inactive)	0.147	-0.112	0.454	0.961	0.258	1.05	1.45	1.12
COC(=O)C1=CC(c2ccc(CO)cc2)=CC(c2cccs2)N(Cc2cccc(OC(F)(F)F)c2)C=C1C(=O)OC (stereo not given)	0.532	-1.84	-0.0215	2.19	0.815	-0.0236	0.685	1.39	1.81	3.16	1.09	0.639 (inactive)	0.0979	-0.101	0.671	2.76	0.641	1.34	-0.602	1.18
COc1cc2c(cc1OC)CN(C(=O)[C@@H]1[C@H]3C(=O)O[C@H](c4ccccc4)[C@H](c4ccccc4)N3[C@H](c3ccccc3OCCO)[C@@]13C(=O)Nc1ccccc13)CC2	1.01	-2.02	0.187	0.421	0.234	0.213	-0.0213	0.0101	-0.345	2.07	0.665	-0.316 (inactive)	0.746	-0.112	0.609	0.938	1.31	1.2	0.182	0.997
CC(=O)NCCCC[C@@H]1NC(=O)[C@H]2C[C@@H](C(=O)NCCCCCCN(C)C)[C@@H](c3ccc(O)cc3)N2C1=O	0.19	1.87	0.851	-0.382	-1.53	-0.154	0.23	0.512	1.85	2.01	-0.546	1.44 (inactive)	0.029	-0.0626	0.365	2.16	-0.1	1.31	1.09	1.18
CCOC(=O)C[C@H]1[C@H](OC(=O)Cc2ccc3c(c2)OCO3)[C@@H](NC(=O)CC(C)C)c2cc(OCCCO)ccc2N1C(=O)c1ccccc1	0.338	0.0689	0.371	-0.278	-0.215	-0.0478	0.081	0.161	0.662	0.111	0.842	0.312 (inactive)	-0.0682	0.0972	0.186	0.41	-0.0777	0.562	0.133	-1.14
COCCCNC(=O)[C@@H]1c2ccccc2C(=O)N(CC23CC4CC(CC(C4)C2)C3)[C@H]1c1ccc(CO)cc1	0.666	-1.57	-0.191	0.879	0.803	-0.0405	0.778	0.0051	0.926	0.253	-0.507	0.309 (inactive)	0.28	-0.0232	0.449	1.34	0.334	1.27	-0.0949	-0.171
C=C(COC)/C(=C/C[C@H](OC(C)=O)c1ccc(OCCO)cc1)c1cnc2ccccc2c1	0.5	-0.773	0.523	0.339	0.214	-0.001	0.261	0.0107	0.458	1.56	0.0916	-0.0473 (inactive)	0.196	-0.108	0.797	0.193	-0.0578	1.27	1.24	1.05
O=C1c2ccccc2[C@@]2(Cc3ccccc3N(CC(F)(F)F)C2=O)[C@H](c2ccc(CO)cc2)N1C1CCCCC1	0.796	-0.387	0.542	-0.575	0.017	-0.0192	-0.0977	-0.369	0.415	-0.223	-0.976	-0.336 (inactive)	0.157	-0.122	0.807	0.31	0.48	0.588	0.759	0.709
C=CCC(OC(C)=O)[C@@H]1[C@@H](N(Cc2cccc3ccccc23)C(=O)Cc2ccc(F)cc2)c2cc(OCCCO)ccc2N1C(=O)Cc1ccc2ccccc2c1 (stereo not given in full)	-0.28	0.874	-0.368	-0.571	0.158	-0.0179	-0.326	0.0129	-0.148	0.983	0.0257	-0.227 (inactive)	-0.0881	-0.0194	-0.117	0.293	-0.27	-0.146	-0.214	-1.5
